High-throughput results as filed in PubChem BioAssay.
Sampled rows, rich in hits. Any-hit rate of the full collection: about 10%.
Sfp PPTase inh: blocks B. subtilis Sfp PPTase activity. Q9F4F7. Biochemical Sfp PPTase activity, qHTS. Potency, µM, inactives show largest response in the series, negative = inhibition, usual class: inhibitors. actives 3.5% (n = 310,000). AID 1490;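 further: the enzyme is Sfp with the accession as filed and its product quenches rhodamine fluorescence; potency means the concentration at half of the fitted maximal effect; 0% = enzyme reaction without inhibitor and -100% = no enzyme wells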
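Buffer: 50 mM Hepes-Na pH 7.6, 10 mM MgCl2, 0.01% Nonidet P-40, 0.01% BSA. Enzyme 15 nM, pre-exposed to compound 15 min; substrates then added and fluorescence change tracked over 30 min.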
G9a block: blocks human histone lysine methyltransferase G9a; Q96KQ7; G9a H3K9 monomethylation, AlphaScreen, 2 h; Potency, µM (titrated, usually from 102 µM), inactives show at the top dose activity, negative = inhibition, usual class: inhibitors; actives 8.8% (n = 350,000); AID 504332; further: potency means the concentration at half of the fitted maximal effect; nearly all actives have a fitted effect of over 75% in size
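Step 1: enzyme (final 20 nM) with compound, 15 min RT. Step 2: substrate peptide 500 nM and SAM 20 uM, 2 h RT. Step 3: anti-H3K9me1 antibody and AlphaScreen beads, 10 min, then plate read.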
PLK1 PBD block: inhibitors of human PLK1 polo-box domain binding; P53350; Plk1 PBD binding of FITC phosphopeptide, fluorescence polarization; Potency, µM, without a hit: max response, negative = inhibition, most hits filed as inhibitors; actives 2.8% (n = 360,000); AID 720504; further: potency means the concentration at half of the fitted maximal effect; series mostly up to about 57 µM; nearly all actives have a fitted effect of over 65% in size
Target sequence (P53350 whole entry, looked up, the tested form may be a part): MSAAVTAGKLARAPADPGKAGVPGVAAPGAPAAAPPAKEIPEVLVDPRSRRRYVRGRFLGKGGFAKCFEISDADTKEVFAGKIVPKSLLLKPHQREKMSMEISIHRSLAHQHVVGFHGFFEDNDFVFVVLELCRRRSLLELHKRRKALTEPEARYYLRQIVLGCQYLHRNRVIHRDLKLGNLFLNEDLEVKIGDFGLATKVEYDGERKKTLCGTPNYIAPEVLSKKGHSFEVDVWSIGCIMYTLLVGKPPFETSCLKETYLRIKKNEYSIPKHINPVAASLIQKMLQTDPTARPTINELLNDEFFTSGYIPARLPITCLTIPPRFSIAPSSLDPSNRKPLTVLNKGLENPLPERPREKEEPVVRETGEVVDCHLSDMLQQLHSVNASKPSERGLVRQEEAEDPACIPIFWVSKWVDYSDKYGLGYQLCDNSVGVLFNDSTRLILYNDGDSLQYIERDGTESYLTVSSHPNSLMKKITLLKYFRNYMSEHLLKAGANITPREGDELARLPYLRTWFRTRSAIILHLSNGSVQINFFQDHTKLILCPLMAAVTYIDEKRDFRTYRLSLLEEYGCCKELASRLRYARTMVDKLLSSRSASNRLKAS
Mm-Cpn inhibitor: M. maripaludis TRiC chaperonin inhibition | purified Mm-Cpn ATPase, ADP Transcreener TR-FRET | Potency, µM (series often up to 76.9 µM), inactives show at the highest dose activity, negative = inhibition, usual class: inhibitors | actives 0.031% (n = 330,000); further: potency means the concentration at half of the fitted maximal effect; nearly all actives have a fitted effect of over 80% in size
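Purified archaeal chaperonin (25 nM final) was preincubated with compound for 10 min at 37°C, then ATP (10 uM final) was added for 30 min at 37°C in Tris pH 7.4/KCl/MgCl2/DTT buffer. ADP was quantified by HTRF Transcreener TR-FRET.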
CCT chaperon mod: modulators of cytosolic chaperonin (CCT/TRiC) activity. activity change, % (no concentration beside the values), hits read low. AID 651819. purified chaperonin ATPase assay, HTRF ADP detection, 30 min. actives 0.3% (n = 360,000); in the data active means activity change below about -30%
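TRiC (40 or 20 nM final, by batch activity) in 30 mM Tris pH 7.4, 100 mM KCl, 5 mM MgCl2, 1 mM DTT was treated with compound at 76 uM single dose, then 10 uM ATP, 30 min at 37 °C. ADP was read by HTRF Transcreener.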
VDR inhibitor: inhibitors of human vitamin D receptor; P11473; VDR-SRC2-3 peptide fluorescence polarization, 2 h; Potency, µM, for the others: max response, negative = inhibition, most hits filed as inhibitors; actives 0.93% (n = 400,000); further: potency means the concentration at half of the fitted maximal effect
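Fluorescence polarization assay of small-molecule disruption of VDR binding to coregulator peptide SRC2-3. Compounds and controls pin-transferred, then read after 2 h incubation at ambient room temperature.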
* hit, by the source's call; ? = inconclusive; · = no result given; ! = not confirmed by another sample; [ ] = dose if it differs, or a comment. Unless noted, the call rests on the fitted dose curve; in most records, active means well fitted curve in the direction sought with a large enough effect; inconclusive means small, poorly fitted or top-dose-only effect, or another doubt; inactive means no such curve, though single readings can be large; an effect the other way counts as inactive or inconclusive. Unless noted, on the % scale 0 is the no-effect control and ±100 the full control effect.

SMILES	Sfp PPTase inh	G9a block	PLK1 PBD block	Mm-Cpn inhibitor	CCT chaperon mod	VDR inhibitor
O=C(Oc1ccccc1)N1CCC2(CC1)CCN(c1ccccn1)CC2	0%	-8%[12.7 µM]	·	·	·	-23%
COC(=O)C1(C)C=CC2(CCCCC2)N1C(=O)c1ccccc1 (configuration not stated)	16%	·	·	·	·	·
COCCCn1c(SCC(=O)NC(C)C)nnc1-c1ccccc1	18%	24%[59 µM]	7.5µM*	1%	-2	-18%
Cc1ccc(NC(=O)COc2coc(CN3CCc4ccccc43)cc2=O)c(C)c1	·	?	-11%	0%	2	1%
O=C(CSC(=S)N1CCOCC1)Nc1nc(=O)c2ccccc2s1	79µM*	4µM*	·	2%	·	·
CCOc1ccccc1-c1nnc2n1N=C(c1ccc(OC)c(OC)c1)CS2	-25%	·	·	·	·	·
O=C(CCn1c(=O)oc2ccccc21)NCCCN1CCOCC1	22%	3%[59 µM]	2%	2%	0	8%
CC1Cc2cc(/C(O)=C3/C(=O)C(=O)N(CCCn4ccnc4)C3c3ccc(Br)cc3)ccc2O1 (configuration not stated)	26%	·	-15%	0%	-1	-14%
CCOc1ccc(-c2csc(N)c2C(=O)OC)cc1	45µM*	4.5µM*	7.9µM*	0%	0	?
Cc1ccc(NC(=O)C(Cc2ccccc2)NS(=O)(=O)c2ccc3c(c2)oc(=O)n3C)cc1F (configuration not stated)	·	0%[59 µM]	·	·	·	-3%
CCOc1ccc(CN2CCN(S(=O)(=O)c3ccc(NC(C)=O)cc3)CC2)cc1	?	22µM*	1%	0%	-1	-19%
COc1ccccc1N1CCN(C(=S)Nc2ccc3nc(N4CCOCC4)cc(C)c3c2)CC1	-11%	56µM*	-6%	-15%	0	-4%
COc1ccc(CNC(=O)CCc2c(C)nc3c(c(C)nn3-c3ccccc3)c2C)cc1	·	12%[59 µM]	·	·	·	15%
CCCCC(CCC(=O)O)(C(=O)OCC)c1csc(Nc2ccc(OCC)cc2)n1 (configuration not stated)	?	32µM*	-17%	0%	-4	-14%
O=C1c2ccccc2C(Nc2cccnc2)N1Cc1ccc2c(c1)OCO2 (configuration not stated)	21%	?	-12%	-2%	-1	-10%
O=C1COc2ccc(C(=O)COC(=O)c3ccc([N+](=O)[O-])cc3Cl)cc2N1	·	40µM*	-11%	-8%	-2	-28%
Cc1ccc(NC(=O)CN2C(=O)NC3(CCCc4ccccc43)C2=O)cc1S(=O)(=O)N1CCOCC1 (configuration not stated)	21%	?	-5%	-1%	2	13%
Cc1ccccc1N1C(=O)CC(Nc2ccc3c(c2)OCO3)C1=O (configuration not stated)	?	40µM*	-22%	-2%	-2	-8%
CCCN1C(=O)/C(=C/C=C2\N(CC)c3ccccc3C2(C)C)SC1=S	16%	?	0%	-1%	-2	-7%
CC(=O)c1ccc(C2C=CC(Oc3ccc(F)cc3C)C(CO)O2)cc1 (configuration not stated)	-5%	·	·	·	·	·
CCCCC(=O)Nc1ccc(Cl)cc1F	·	·	1%	·	0	·
COc1cc(C(=O)/C=C/c2cccnc2)c([N+](=O)[O-])cc1OC	·	20%[2.33 µM]	-20%	1%	-2	50µM*
O=C(Cc1ccc(S(=O)(=O)N2CCOCC2)s1)Nc1cc(C(F)(F)F)ccc1N1CCCC1	·	50µM*	-3%	-8%	-2	12%
O=C(CSc1ncn[nH]1)Nc1nc(-c2ccccc2)ns1	16%	?	-8%	0%	-1	19%
CN1CCN(c2ncc3nc(-c4ccc(Cl)cc4)c(=O)n(Cc4cccs4)c3n2)CC1	-12%	8%[0.501 µM]	·	·	·	-9%
O=C(COC(=O)c1cc(Br)ccc1O)NNC(=O)c1ccc(Cl)cc1	·	45µM*	-2%	-2%	-8	2%
CCOC(=O)C1=NN(N=O)C2(CC(=O)N(c3cc(C)cc(C)c3)C2=O)C1 (configuration not stated)	-13%	4.5µM*	-18%	0%	-1	-6%
O=C(c1ccc(OCCN2CCCCC2)cc1)c1c(-c2ccc(O)cc2)sc2cc(O)ccc12	-27%	22µM*!	-7%	-23%	1	-3%
O=C(NCc1ccc(OC(F)(F)F)cc1)C12CN(Cc3ccccc3)CC1C(c1cccc([N+](=O)[O-])c1)=NO2 (configuration not stated)	-15%	?	-18%	1%	0	-9%
